# Target: Concanavalin-A (Canavalia ensiformis) (UniProt P02866)
# Experiment: ConA small-molecule binders, primary screen, artefact control for SMM control protein annotation, biochemical, small-molecule microarray, Alexa647 label, 635 nm (AID 1127);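 further: z combines 667 nm emission intensity with signal-to-noise across three replicate slides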
# Settings: ConA-A647 binding fluorescence, higher = more signal
# Chain of Concanavalin-A (Canavalia ensiformis) (P02866 whole entry, looked up): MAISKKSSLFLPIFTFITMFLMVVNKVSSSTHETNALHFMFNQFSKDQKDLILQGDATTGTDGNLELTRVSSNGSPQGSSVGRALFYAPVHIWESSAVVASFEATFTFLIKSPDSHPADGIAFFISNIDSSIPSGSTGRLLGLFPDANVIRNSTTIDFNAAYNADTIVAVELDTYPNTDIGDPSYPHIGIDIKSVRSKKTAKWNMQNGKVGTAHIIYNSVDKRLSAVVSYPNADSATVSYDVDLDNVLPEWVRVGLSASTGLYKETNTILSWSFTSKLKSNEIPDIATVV
row,Compound,composite z-score
1,C=C(COC)/C(=C/C[C@@H](OC(C)=O)c1cccc(OCCO)c1)c1cc(C(=O)OC)ccc1OC,-0.937
2,CCOC(=O)C[C@H]1[C@H](OC(=O)c2ccccc2-c2ccccc2)[C@@H](NC(=O)c2ccc(-c3ccccc3)cc2)c2cc(OCCCO)ccc2N1C(=O)Cc1ccc(OC)cc1,0.398
3,[N-]=[N+]=NCc1ccccc1C[C@]1(C(=O)N2CCCCC2)N=C(c2ccc(OCCCO)cc2)O[C@H]1c1ccccc1CN=[N+]=[N-],1.04
4,CO[C@H]1COC(=O)[C@@H](OCc2ccccc2)C=C[C@H](C)[C@@H](OC)COC(=O)[C@H](OCc2ccccc2)C=C[C@@H]1C,-0.218
5,COCCOC(=O)N1C(=O)[C@@]2(c3cc(C#CCNC(N)=O)ccc31)[C@H](c1ccc(OCCO)cc1)N1[C@H](c3ccccc3)[C@H](c3ccccc3)OC(=O)[C@H]1[C@@H]2C(=O)Nc1nc2ccccc2s1,0.915
6,CCOC(=O)C1=CC[C@@H](c2ccc(-c3ccc(OCc4ccccc4)cc3)c(OC)c2)N(S(=O)(=O)c2ccc(C)cc2)[C@H]1c1ccccc1,1.13
7,Cc1ccc(S[C@]2(C(=O)O)CC(=O)N(Cc3ccccc3)[C@@H]2c2ccc(CO)cc2)cc1,-0.467
8,Cc1ccc(S[C@]2(C(=O)NC(C)C)CC(=O)N(Cc3cc(C(F)(F)F)cc(C(F)(F)F)c3)[C@@H]2c2ccc(CO)cc2I)cc1,-0.442
9,CO[C@@H]1COC(=O)[C@H](COCc2ccccc2)NC(=O)CC=C[C@@H](C)[C@H](OC)COC(=O)[C@H](COCc2ccccc2)NC(=O)CC=C[C@H]1C,-0.582
10,CCC1=C2CN(Cc3ccccc3Br)[C@@H]([C@@H](O)Cc3ccccc3)C2C=CCC1 (stereo not given in full),0.646
11,COCCOC(=O)N1C(=O)[C@@]2(c3cc(C#CCC(C(=O)OC)C(=O)OC)ccc31)[C@H](c1ccccc1OCCO)N1[C@H](c3ccccc3)[C@H](c3ccccc3)OC(=O)[C@H]1[C@@H]2C(=O)N1CCCCCCC1,1.02
12,CO[C@@H]1COC(=O)[C@@H]2CCCN2C(=O)CC=C[C@@H](C)[C@H](OC)COC(=O)[C@@H]2CCCN2C(=O)CC=C[C@H]1C,-0.512
13,C=C(COC)/C(=C/C[C@H](OC(C)=O)c1ccc(OCCO)cc1)c1cnc2ccccc2c1,1.05
14,CC(=O)Nc1ccc([C@H]2[C@H](C)CC[C@H]3C(=O)N4[C@@H](CC[C@@H](C)[C@@H]4c4ccc(NC(C)=O)cc4)C(=O)N32)cc1,1.12
15,CN(C)CCCC[C@@H]1NC(=O)[C@@H]2C[C@H](C(=O)O)[C@H](c3ccc(O)cc3)N2C1=O,1.12
16,C[C@@H]1CC[C@H]2C(=O)N3[C@@H](CC[C@@H](C)[C@@H]3c3cccc(N4CCOCC4)c3)C(=O)N2[C@H]1c1cccc(Br)c1,0.92
17,CCCN1C(=O)[C@@]2(CCS(=O)(=O)c3ccccc3)N=C(c3ccc(OCCCO)cc3)O[C@H]2c2ccccc21,0.892
18,O=C(O)[C@@H]1Cc2c([nH]c3ccccc23)[C@@H](c2ccccc2)N1,0.813
19,C[C@@H]1CC[C@H]2C(=O)N3CCC[C@H]3C(=O)N2[C@H]1c1ccc(Br)cc1,-0.377
20,CCC#CCN(Cc1ccccc1Br)[C@H](/C=C/c1ccccc1)[C@@H](O)Cc1ccccc1,-0.779
21,[N-]=[N+]=NCc1ccccc1C[C@]1(C(N)=O)N=C(c2ccc(OCCCO)cc2)O[C@H]1c1ccccc1CN=[N+]=[N-],0.991
22,C=CCC(OC(C)=O)[C@@H]1[C@@H](N(Cc2ccc(-c3ccccc3)cc2)C(=O)c2ccc(-c3ccccc3)cc2)c2cc(OCCCO)ccc2N1C(=O)Cc1ccc(OC)cc1 (stereo not given in full),0.411
23,O=C1C[C@@](C(=O)NC2CC2)(c2ccc([N+](=O)[O-])cc2)[C@@H](c2ccc(CO)cc2I)N1CC12CC3CC(CC(C3)C1)C2,1.1
24,Cc1ccc(N2C(=O)c3ccccc3[C@@H](C(=O)NCC(F)(F)F)[C@@H]2c2ccc(CO)cc2)nc1,-1.9
25,C=CC[C@]1(C(=O)O)N=C(c2ccc(OCCCO)cc2)O[C@H]1c1ccccc1,0.486
